# A selection: hits, their analogues and other compounds. The true share with any hit is near 18%.
# RORgamma inh: blocks mouse ROR gamma transcriptional activity; 5.4% of 310,000 active; Drosophila S2 Gal4-RORgamma UAS-luciferase reporter, 20 h; Potency, µM (top dose mostly 53.6 µM), without a hit: top-dose activity change, negative = inhibition, most hits filed as inhibitors; AID 2551; P51450; note: potency is the fitted concentration of half-maximal effect; nearly all actives have a fitted effect of over 60% in size
# Target sequence (P51450 whole entry, looked up, the tested form may be a part): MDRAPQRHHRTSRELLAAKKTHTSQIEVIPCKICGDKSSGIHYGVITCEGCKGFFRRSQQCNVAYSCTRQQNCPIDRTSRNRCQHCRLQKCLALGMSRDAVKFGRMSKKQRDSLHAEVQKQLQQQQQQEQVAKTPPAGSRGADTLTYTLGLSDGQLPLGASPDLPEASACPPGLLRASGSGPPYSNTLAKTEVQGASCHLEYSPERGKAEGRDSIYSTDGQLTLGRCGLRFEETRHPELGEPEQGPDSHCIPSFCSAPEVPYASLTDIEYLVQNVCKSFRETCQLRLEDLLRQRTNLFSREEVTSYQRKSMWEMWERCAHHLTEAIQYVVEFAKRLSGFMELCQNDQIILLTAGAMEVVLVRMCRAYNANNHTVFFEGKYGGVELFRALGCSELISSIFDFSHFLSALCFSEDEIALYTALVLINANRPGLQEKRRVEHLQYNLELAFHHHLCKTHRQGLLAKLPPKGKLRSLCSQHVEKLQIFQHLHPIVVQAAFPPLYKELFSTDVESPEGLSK
#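 Drosophila Schneider cells stably carrying a metallothionein-driven Gal4 DBD–ROR gamma fusion and a UAS-Photinus luciferase reporter were exposed to compound for 1 hr, then induced with copper sulfate (700 uM final) for 20 hr at ambient temperature before luminescence reading.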
# VP16 counter: Gal4-VP16 reporter inhibition counter-screen. Drosophila S2 Gal4-VP16 UAS-luciferase, luminescence, 20 h. Potency, µM (doses to about 53.6 µM), without a hit: top-dose activity, negative = inhibition, actives largely listed as inhibitors. 3.5% of 310,000 active. AID 2546;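 note: Gal4-VP16 expression switched on by copper sulfate through the metallothionein promoter; potency is the fitted concentration of half-maximal effect; nearly all actives have a fitted effect of over 50% in size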
# DT40 TDP1 no CPT: qHTS for Inhibitors of human tyrosyl-DNA phosphodiesterase 1 (TDP1): qHTS in cells in absence of CPT; Potency, µM (top dose mostly 46.2 µM), for inactives: top-dose activity change, negative = growth inhibition, hits mostly inhibitors; AID 686978, 2013; DT40 Tdp1-/- hTDP1 cells, no CPT, ATP luminescence, 48 h; 15% of 420,000 active; note: potency is the fitted concentration of half-maximal effect; nearly all actives have a fitted effect of over 55% in size
#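 Chicken DT40 Tdp1-/- cells complemented with human TDP1, screened without camptothecin (DMSO vehicle only), 400 cells/well. Compounds pin-transferred, cells incubated at 37 °C for at least 48 hr. Growth read as ATP-dependent luminescence (CellTiter-Glo, 30 min at RT).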
# IL-1B inflam inh: inflammasome signaling inhibition, IL-1 beta readout; activity change, % at 57.5 µM; THP-1 LPS/ATP IL-1B secretion, AlphaLISA, 16 h; stronger effect = lower value; 4.7% of 360,000 active; in the data active = activity change below about -50%; inconclusive = mostly about -30% to -49%
#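 THP-1 cells pretreated 1 hr with compounds (up to 57.5 uM final), then stimulated with LPS (250 ng/mL final) plus ATP (1.25 mM final); secreted IL-1B measured by AlphaLISA after 16 hr, decreased signal indicating inhibition.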
# TDP1 cell CPT: DT40-hTDP1 cell growth loss with CPT; 12% of 420,000 active; AID 686979; chicken DT40 Tdp1-/-;hTDP1 cells + 20 nM CPT, ATP luminescence, 48 h; Potency, µM (highest dose often 46.2 µM), for inactives: at the top dose activity change, negative = growth inhibition, usual class: inhibitors; note: potency is the fitted concentration of half-maximal effect; nearly all actives have a fitted effect of over 55% in size
#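 Cell growth measured by CellTiter-Glo luminescence after a minimum 48 h, 37 C compound exposure with 20 nM CPT in Tdp1-knockout DT40 cells stably expressing hTDP1, seeded 400/well; qHTS titration format.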
# LDHA inh: LDHA (human) enzyme inhibition; purified LDHA, NADH/diaphorase-resazurin fluorescence; stronger effect = lower value; activity change, % (values are at about 110 or 230 µM); AID 1347041; 0.15% of 480,000 active; in the data active = activity change below about -30%; inconclusive = mostly about -25% to -30%;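 note: plate controls were DMSO wells for no effect and wells without enzyme for full effect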
#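 Enzyme activity of human lactate dehydrogenase 5 (2 nM; 0.06 mM NADH, 0.2 mM pyruvate, 5 min, RT) is measured via a resazurin/diaphorase fluorescence readout of residual NADH.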
# * = called active by the depositor; ? = inconclusive; . = no result given; [ ] = remark or other dose. Unless noted, calls come from the whole dose curve; as a rule, active = well fitted curve in the direction sought with a large enough effect; inconclusive = small, poorly fitted or top-dose-only effect, or another doubt; inactive = no such curve, though single readings can be large; an effect the other way counts as inactive or inconclusive. Unless noted, % is set by controls: 0 for no effect and ±100 for the full control effect.
SMILES,RORgamma inh,VP16 counter,DT40 TDP1 no CPT,IL-1B inflam inh,TDP1 cell CPT,LDHA inh
COc1cccc(N2C(=O)C(CC(=O)Nc3ccc(F)cc3)N(CCC3=CCCCC3)C2=O)c1 (stereo unspecified),.,.,16.4µM*,.,?,0.3
COc1ccc(NC(=O)CN(Cc2ccc3c(c2)OCO3)C2CCCC2)cc1,.,.,.,.,.,2.4
O=C(CCl)Nc1cn(-c2ccccc2)nc1-c1ccccc1,?,?,3.66µM*,-97.5*,2.91µM*,-0.6
O=C(NCCc1ccco1)c1nnc(C(=O)Nc2cccc(Cl)c2)s1,.,.,.,.,.,-0.5
COc1ccc(OC)c(C(C(=O)NC2CCCCC2)N(C(=O)c2snc(C(N)=O)c2N)c2ccccc2OC)c1 (stereo unspecified),37.2%,-9.1%,?,11.6,?,-13.1
CCN1CCN(C(=O)/C=C/c2ccc(C)o2)CC1,-13.0%,?,6.1%,21.2,11.4%,0.2
CC1=C2C(=O)CC(c3cccc(Cl)c3)CC2=Nc2ccccc2N1 (stereo unspecified),.,.,.,.,.,11.2
COC(=O)[C@@]12C[C@@H](CC(=O)NCc3ccc(OC)c(OC)c3)C(=O)N(Cc3cccc4ccccc34)C1=CCC(C)(C)C2,.,.,?,-21.8,?,1.6
O=S(=O)(CCNCc1ccc(Cl)c(Cl)c1)Cc1ccccc1,.,.,.,.,.,-3.0
COc1ccccc1-c1cncnc1NCc1cccs1,0.4%,6.4%,-23.8%,.,-1.5%,.
Cc1nn(-c2ccccc2)c(C)c1NC(=O)COc1ccc([N+](=O)[O-])cc1,.,.,14.6µM*,-17.0,?,-3.2
CC(=O)Oc1c(C)cc(Cl)cc1C(=O)Nc1ccc([N+](=O)[O-])cc1Cl,1µM*,1µM*,0.461µM*,-67.1*,0.517µM*,-1.9
Clc1ccc(C2CC(c3ccc(Br)cc3)=NO2)cc1 (stereo unspecified),.,.,.,.,.,12.9
O=C(NC1(C(F)(F)F)NC(=O)N(CCc2ccccc2)C1=O)c1ccc(Cl)cc1 (stereo unspecified),.,.,?,.,20.6µM*,-7.8
CC1CCN(C(=O)c2cc(S(=O)(=O)N3CCCCC3)c[nH]2)CC1,-7.9%,-3.7%,?,15.4,-29.2%,-2.5
CCN1C(=O)c2cccc3c(S(=O)(=O)N(C(=O)c4ccncc4)c4ccc(OC)cc4)ccc1c23,?,7.94µM*,?,55.8,?,1.1
O=C(CCc1ncc(-c2ccccc2Cl)o1)Nc1ccccc1,.,.,.,.,.,-1.4
Cc1ccc(NC(=O)CN2C(=O)C3(SCC(=O)N3c3ccc(F)c(F)c3)c3ccccc32)c(C)c1 (stereo unspecified),.,.,?,.,?,1.3
Cc1ncc(CO)c(/C=N/NC(=S)Nc2ccc(F)cc2)c1O,?,?,10.3µM*,50.0,16.4µM*,1.3
N#C/C(=C/C1=C(N2CCOCC2)C(=C/c2ccccc2)/CC1)C(=O)Nc1ccccc1F,.,.,16.4µM*,21.2,13µM*,-4.2
CCC1CN(C(=O)c2cnn(-c3ccccc3F)c2C(F)(F)F)CCO1 (stereo unspecified),.,.,.,.,.,-4.6
N#C/C(=C\c1ccc(O)c(I)c1)c1nc2ccccc2[nH]1,.,.,.,.,.,4.1
COC(=O)c1[nH]c2ccc(Br)cc2c1NC(=O)CN1CCN(C2CCCCC2)CC1,-85.1%,?,20.6µM*,-99.6*,25.9µM*,-8.5
COC(=O)C(C#N)c1nc2ccccc2nc1NCC(C)C (stereo unspecified),.,.,.,.,.,26.8
CC(=O)NC1=C(NC2CCS(=O)(=O)C2)C(=O)c2ccccc2C1=O (stereo unspecified),?,17.8µM*,11.6µM*,22.1,10.3µM*,43.2
SMILES,RORgamma inh,VP16 counter,DT40 TDP1 no CPT,IL-1B inflam inh,TDP1 cell CPT,LDHA inh
Cc1ccccc1NC(=O)CCN1CCN(C)CC1,10µM*,-9.6%,2.0%,4.0,0.7%,-3.6
COC(=O)[C@@]12C[C@@H](CC(=O)NCc3ccccc3)C(=O)N(CCc3ccc(OC)c(OC)c3)C1=CCC(C)(C)C2,.,.,13µM*,-28.2,13µM*,1.0
Cc1sc2nc(SCCN(C)C)n(-c3ccccc3)c(=O)c2c1-c1ccc(F)cc1,-26.6%,1.4%,25.9µM*,-16.6,18.4µM*,-4.4
CC(C)c1ccc(S(=O)(=O)N2CCC(C(=O)N3CCN(c4cccc(Cl)c4)CC3)CC2)cc1,.,.,?,8.8,25.9µM*,-0.5
CN(C)c1ccc(S(=O)(=O)N2CCCCC2)cc1NC(=O)CCNC(=O)c1ccc(Cl)cc1,.,.,-5.8%,-15.4,-19.8%,-8.9
CC1CC(NC(=O)CC#N)CC(C)(C)C1 (stereo unspecified),18.1%,-3.3%,-18.7%,11.5,8.2%,1.5
N#Cc1nc(/C=C/c2ccccc2Cl)oc1N1CCN(C(=O)c2ccco2)CC1,.,.,.,.,.,-1.4
Cc1ccc(-n2[nH]c(C)c(/C=N/Nc3ccc([N+](=O)[O-])cc3[N+](=O)[O-])c2=O)cc1,7.3%[10 µM],-3.8%,14.6µM*,-3.0,20.6µM*,-0.5
COC(=O)c1ccccc1NC(=O)C1CCN(c2ncnc3c2nc2n3CCCCC2)CC1,?,-16.1%,16.4µM*,26.6,20.6µM*,2.5
Cc1[nH]c2ccc(C(=O)NCCNC(=O)c3ccc(C(F)(F)F)cc3)cc2c1C,.,.,.,.,.,5.4
CCc1ccc(Cc2cnc(NC(=O)c3ccc4c(c3)CC(c3ccccc3)OC4=O)s2)cc1 (stereo unspecified),.,.,18.4µM*,.,?,-11.1
COc1ccc(C)cc1NC(=O)C(OC(=O)c1cnccn1)c1ccccc1 (stereo unspecified),.,.,4.9%,-15.9,-1.7%,-0.1
CC1(C)Cc2c(cnn2-c2ccc(F)cc2)C(NC(=O)C2=NNC(=O)CC2)C1 (stereo unspecified),18.9%,-3.4%,?,29.4,14.6µM*,-3.4
CCn1ccc2c(OCC(=O)NCc3ccccc3)cccc2c1=O,.,.,?,.,-7.6%,-7.1
COc1cccc(/C=C2\CCC(C3CCCC3)C2=O)c1 (stereo unspecified),1.4%,2.6%,11.6%,35.1,8.0%,-1.7
COc1cc(/C=N/NC(N)=O)ccc1OCC(=O)Nc1ccc(C)c(C)c1,-3.5%,-18.9%,6.6%,-7.5,-5.3%,-22.1
CCOc1ccc(-n2c(-c3ccc(OC)cc3)cc3c2CC(C)(C)CC3=O)cc1,.,.,?,.,?,-3.9
Cc1ccccc1OCc1nc2ccccc2n1C,20µM*,?,?,2.4,?,-2.4
CCCNC(=O)CSc1cc(C)c2cc(C)cc(C)c2n1,.,.,.,.,.,8.8
CC(=O)NC1C(=O)N(CCN2CCOCC2)c2ccc(C)cc21 (stereo unspecified),-0.9%,3.1%,8.6%,-16.6,0.0%,-12.7
O=c1cc(CN2CCN(C/C=C/c3ccccc3)CC2)c2cc(O)c(-c3ccccc3)cc2o1,8.1%,-24.4%,18.4µM*,?,18.4µM*,2.2
